# From PubChem BioAssay AID493248 (Broad Institute, 2011)
# Out of some 2,300 compounds screened, about 1,400 (61%) were called active. Another 7% or so got no clear call; they are omitted. No rule for the calls is given here. So high a share suggests a set chosen from earlier hits. A selection follows. Entries with a potency or affinity are not part of this list.
# Target: FAD-linked sulfhydryl oxidase ALR (Homo sapiens) (UniProt P55789)
# Assay: inhibitors of human ALR sulfhydryl oxidase, dose response, biochemical, H2O2 detection, luminescence, cherry-pick (AID 493248)
# Settings: purified ALR, DTT oxidation, H2O2 HRP-luminol luminescence; at 10 µM (top of the series)
# FAD-linked sulfhydryl oxidase ALR (Homo sapiens), sequence (P55789 whole entry, looked up): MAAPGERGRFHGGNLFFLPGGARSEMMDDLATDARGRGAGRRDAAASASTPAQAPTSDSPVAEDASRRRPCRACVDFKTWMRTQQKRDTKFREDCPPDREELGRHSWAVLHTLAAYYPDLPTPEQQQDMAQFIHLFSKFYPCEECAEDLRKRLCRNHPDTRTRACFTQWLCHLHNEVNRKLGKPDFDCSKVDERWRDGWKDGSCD
row,Compound,"activity change, negative = inhibition [%]"
1,O=[N+]([O-])c1cccc(N/N=C/c2cccc(O)c2O)c1,-6.94
2,O=C(CNc1ccccc1)N/N=C/c1c[nH]c2ccccc12,-29.1
3,Cn1c(CNc2ccc(F)cc2)nc2ccccc21,4.17
4,COc1ccc2nc3ccccc3nc2c1N,417
5,COc1ccc(Nc2nc(N)c3ccccc3n2)c(OC)c1,-5.05
6,CCN1C(=O)c2cccc3c(N)ccc1c23,-69.8
7,Cc1ccc(S(=O)(=O)NCC(=O)NCC2CCCCC2)cc1C,18.2
8,Cn1c(=O)[nH]c(=O)c2c1[nH]c(=S)n2Cc1ccccc1,-58.1
9,O=C(c1cc(-c2ccc(O)cc2)on1)N1CCCCCC1,-103
10,Cc1cnc(C(=O)Nc2ccc(C(=O)N3CCCCC3)cc2)cn1,0.57
11,C/C(=N\NC(=O)c1csc2ccccc12)c1ccc(O)cc1,-107
12,CC(C)(C)C(=O)NC1=NCCS1,-0.254
13,COc1ccc(CNc2ccc(Br)cc2)cc1,-0.843
14,C/C(=N\Nc1ccccn1)c1ccc(OC(F)F)cc1,30.6
15,COc1cc(C(=O)n2nc(C)cc2C)ccc1O,108
16,CC(C)(C)NC(=O)C(Cc1ccccc1)NS(=O)(=O)c1ccc2c(c1)CCC(=O)N2 (stereo unspecified),-98.2
17,Cc1ccc(-n2[nH]c(C)c(/C=N/NC(=O)c3ccc(O)cc3O)c2=O)cc1,-40.4
18,COc1c(Cl)cc(C(=O)NN)cc1Cl,-36.3

row,Compound,"activity change, negative = inhibition [%]"
1,NNC(=O)c1cc(O)c(O)c(O)c1,8.57
2,CCCc1cc(=O)[nH]c(SCc2cccnc2)n1,-44.3
3,CC1(C)CN(c2ccccc2)N(C(=O)c2ccc(F)cc2)C1=O,-46.1
4,COc1cc(/C=N/O)cc(Br)c1OC,21.8
5,CCN(CC)CC(=O)c1ccc(-c2ccccc2)cc1,-34.7
6,CCc1ccccc1Nc1ccc(C(=O)O)cc1N,-23
7,Oc1ccc(-c2cnns2)c(O)c1,-104
8,N[C@@H](Cc1ccccc1)c1nnc(SCc2ccccc2Cl)o1,-33.5
9,O=C(O)c1cc([N+](=O)[O-])c(Sc2nc3ccccc3[nH]2)c([N+](=O)[O-])c1,-46.4
10,COc1cccc(NC(=O)c2c([N+](=O)[O-])cnn2C)c1,-15.3
11,Nc1ccccc1C(O)(Cc1ccccc1)c1ccccc1 (stereo unspecified),-3.4
12,Fc1ccccc1Nc1n[nH]c(=S)s1,-40.4
13,COc1cc(/C=N/Nc2ccc([N+](=O)[O-])cn2)cc(OC)c1O,-73.9
14,C=C(C)C(=O)Nc1ccc(NC(C)C)cc1,266
15,CC(Nc1ccccc1)c1cc(Cl)ccc1O (stereo unspecified),-48.4
16,COc1ccccc1N(Cc1ccccc1)S(=O)(=O)c1cc(C(=O)O)ccc1Cl,-48.6
17,Cc1ccc2c(CN3CCC(C(N)=O)CC3)cc(=O)oc2c1C,-10.9
18,CN(C)Cc1c(O)ccc2c3c(c(=O)oc12)CCCCC3,148
